Results taken from PubChem BioAssay AID651710 (Broad Institute, 2012).
Values joined by “and” are separate entries in the source; they are usually repeats but may differ in a detail not shown here. Identical values can stand only once. About 1,600 (0.44%) of roughly 360,000 compounds were called active.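 The calls were made as follows: active = every replicate showing at least 50% inhibition; inconclusive = mean inhibition at least 50% but not in every replicate; inactive = the rest.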 Many of the other results were omitted from the sample, so actives are more common in it than they were. Some compounds were tested as several samples or in several runs, with calls that do not always agree.

Each compound was assayed against DNA repair protein RAD52 homolog (Homo sapiens) (UniProt P43351) (assay: blockers of RAD52 strand annealing activity – biochemical, FRET, single point, set 2, primary screen (AID 651710)). Conditions: recombinant RAD52 DNA annealing, FRET fluorescence; at 18.7 µM; stronger effect = higher value.
Sequence of DNA repair protein RAD52 homolog (Homo sapiens) (P43351 whole entry, looked up): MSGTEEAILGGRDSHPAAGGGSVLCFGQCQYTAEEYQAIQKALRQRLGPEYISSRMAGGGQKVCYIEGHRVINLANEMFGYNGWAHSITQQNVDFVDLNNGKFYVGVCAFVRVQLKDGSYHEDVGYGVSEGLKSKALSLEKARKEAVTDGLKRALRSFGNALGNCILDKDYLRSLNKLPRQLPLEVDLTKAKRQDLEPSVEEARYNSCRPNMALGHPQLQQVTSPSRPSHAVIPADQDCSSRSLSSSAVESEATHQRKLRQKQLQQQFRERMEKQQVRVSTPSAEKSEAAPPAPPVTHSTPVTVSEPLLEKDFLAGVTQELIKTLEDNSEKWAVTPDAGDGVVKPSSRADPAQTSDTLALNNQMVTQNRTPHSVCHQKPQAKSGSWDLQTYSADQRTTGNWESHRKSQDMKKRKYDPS

SMILES	inhibition
CS(=O)(=O)N1[C@H](C(=O)NCc2ccncc2)[C@@H](CO)[C@@H]2Cn3c(ccc(C4=CCCCC4)c3=O)[C@@H]21	-1.92% (inactive)
O=C1CCC(C(=O)OCC(=O)Nc2ccc(OC(F)F)cc2)=NN1	54.8% (active)
C[C@@H]1CCCCO[C@@H](CN(C)S(=O)(=O)c2ccc(F)cc2)[C@@H](C)CN([C@@H](C)CO)C(=O)c2cc(NS(=O)(=O)c3cccs3)ccc2O1	-29.4% (inactive)
COCC#Cc1cnc2c(c1)C(=O)N([C@H](C)CO)C[C@H](C)[C@@H](CN(C)C(=O)Nc1cc(F)ccc1F)O2	-15.1% (inactive)
OC[C@H]1[C@@H](c2ccc(/C=C/c3ccccc3)cc2)[C@H]2CN(Cc3cccnc3)CCCCN21	57.1% (active)
Cc1c(CCO)sc[n+]1CC(=O)OC12CC3CC(CC(C3)C1)C2	9.07% (inactive)
COc1cccc(-c2cnc3c(c2)C(=O)N([C@@H](C)CO)C[C@@H](C)[C@H](CN(C)C(=O)CN(C)C)O3)c1	18.6% (inactive)
Cc1ccc(-c2ccc3c(c2)O[C@@H](CN(C)C(=O)CC2CC2)[C@@H](C)CN([C@@H](C)CO)S3(=O)=O)cc1	18.4% (inactive)
CC(Nc1nc(N2CCN(CCO)CC2)nc2ccccc12)c1ccccc1 (stereo not given)	-10.7% (inactive)
O=C(C[C@@H]1CC[C@@H]2[C@H](COC[C@H](O)CN2S(=O)(=O)c2ccc(Cl)cc2)O1)N[C@@H]1CCN(Cc2ccccc2)C1	17.8% (inactive)
C[C@H](CO)N1C[C@H](C)[C@H](CN(C)C(=O)Nc2ccc(C(F)(F)F)cc2)Oc2ccc(NS(C)(=O)=O)cc2CC1=O	-1.01% (inactive)
COCC(=O)Nc1ccc2c(c1)OC[C@H](C)N(Cc1ccccc1OC)C[C@@H](C)[C@@H](OC)CN(C)C2=O	5.08% (inactive)
CO[C@@H]1CN(C)C(=O)c2ccc(NC(=O)C3CC3)cc2OC[C@@H](C)N(Cc2ccncc2)C[C@@H]1C	17% (inactive)
Cc1ccc(-c2ccc3c(c2)O[C@H](CN(C)C(=O)Nc2ccc(C(F)(F)F)cc2)[C@@H](C)CN([C@H](C)CO)S3(=O)=O)cc1	-8.45% (inactive)
C[C@H](NC(=O)C[C@@H]1C=C[C@H](NC(=O)CN2CCOCC2)[C@H](CO)O1)c1ccccc1	3.29% (inactive)
C[C@H](CO)N1C[C@H](C)[C@@H](CN(C)Cc2ccc(-c3ccccc3)cc2)Oc2ccc(NC(=O)CCCN(C)C)cc2CC1=O	94% (active)
O=C(C1CCCC1)N1CCCCN2[C@@H](CO)[C@H](c3ccc(-c4cccc(F)c4)cc3)[C@@H]2C1	44.8% (inactive)
C/C=C/c1ccc(C2[C@H]3CNC[C@@H]2N3Cc2cccc(OC)c2)cc1 (stereo not given in full)	-8.08% (inactive)
C[C@@H]1CCCCO[C@H](CN(C)Cc2ccc(C(F)(F)F)cc2)[C@H](C)CN([C@H](C)CO)C(=O)c2cc(NC(=O)Nc3ccc(F)cc3)ccc2O1	-10% (inactive)
COCC(=O)N(C)C[C@H]1Oc2cc(C#C[C@@H](C)O)ccc2S(=O)(=O)N([C@@H](C)CO)C[C@@H]1C	-1.74% (inactive)
N#Cc1ccc(-c2ccc(C3[C@H]4CNC[C@@H]3N4S(=O)(=O)c3ccccc3F)cc2)cc1 (stereo not given in full)	28.8% (inactive)
Cc1c(C)n(Cc2ccc(Cl)cc2)c2ccc(C(=O)NCCCN3CCOCC3)cc12	-12.7% (inactive)
COCC(=O)N1CC(=O)N2[C@H](CO)[C@@H](c3ccc(-c4ccncc4)cc3)[C@H]2C1	-7.77% (inactive)
COCC(=O)Nc1ccc2c(c1)OC[C@H](C)NC[C@H](C)[C@H](OC)CN(C)C2=O	-2.26% (inactive)
CO[C@H]1CN(C)C(=O)c2ccc(NC(=O)c3cccc(F)c3)cc2OC[C@@H](C)N(C(C)=O)C[C@@H]1C	3.49% (inactive)
Cn1cnc(S(=O)(=O)N[C@H]2C=C[C@H](CC(=O)NCC3CCCCC3)O[C@@H]2CO)c1	2.08% (inactive)
C[C@H]1CN([C@@H](C)CO)S(=O)(=O)c2ccc(-c3ccccc3)cc2O[C@H]1CN(C)C(=O)CC1CC1	5.01% (inactive)
COc1ccccc1CNC(=O)Cn1cc2c(n1)CCCC2	-14% (inactive)

SMILES	inhibition
S=C(NCCCc1cnc[nH]1)NCCCN(Cc1ccc(Cl)c(Cl)c1)c1ccc(Br)cn1	-1.73% (inactive)
COc1ccc(NC(=O)Nc2ccc3c(c2)OC[C@@H](C)NC[C@@H](C)[C@H](OC)CN(C)C3=O)cc1	-1.22% (inactive)
CC1CN(c2nc(Nc3ccccc3)nc(N)c2[N+](=O)[O-])CC(C)O1 (stereo not given)	-8.87% (inactive)
C[C@@H]1CN([C@@H](C)CO)C(=O)c2cc(NC(=O)Nc3ccccc3)ccc2O[C@@H]1CN(C)Cc1ccccc1	8.18% (inactive)
N#C[C@@H]1[C@H](c2ccccc2C2=CCCCC2)[C@@H](CO)N1S(=O)(=O)c1cccc(F)c1	-3.37% (inactive)
COc1ccccc1C#Cc1ccc([C@H]2[C@H](CO)N3CCCCN(C(=O)C4CCC4)C[C@@H]23)cc1	-21.5% (inactive)
NCCCNC(=S)NCCCN(Cc1ccc(Cl)cc1)c1ccc(Br)cn1	95% (active)
Cc1cc(C)c2nc3nc(C)cc(C)c3c(N)c2c1	91% (active)
N#Cc1ccc(-c2ccc([C@@H]3[C@@H](CO)N4C(=O)CNC[C@H]34)cc2)cc1	14.7% (inactive)
CCCNC(=O)N1[C@@H]2CNC[C@H]1C2c1ccc(-c2ccccc2)cc1 (stereo not given in full)	-12.3% (inactive) and 2.3% (inactive)
O=C(C[C@H]1CC[C@H](NC(=O)c2ccc(F)cc2)[C@@H](CO)O1)NCCc1ccncc1	2.72% (inactive)
CNC(=O)c1cccc2nc3ccccc3nc12	2.55% (inactive)
C[C@@H]1CN([C@@H](C)CO)C(=O)c2cc(-c3cccnc3)cnc2O[C@H]1CN(C)Cc1ccc(-c2ccccc2)cc1	20.1% (inactive)
COc1ccc(CNC(=O)C[C@H]2C[C@H]3c4cc(NS(C)(=O)=O)ccc4O[C@H]3[C@@H](CO)O2)cc1	9.84% (inactive)
CN(C)C(=O)C[C@@H]1C[C@H]2c3cc(NC(=O)Nc4ccccc4F)ccc3O[C@H]2[C@@H](CO)O1	-10% (inactive)
COc1ccc(CN(C)C[C@@H]2OCCCC[C@@H](C)Oc3ccc(NS(=O)(=O)c4ccc(C)cc4)cc3C(=O)N([C@@H](C)CO)C[C@H]2C)cc1	21% (inactive)
CN(C)CCNC(=O)c1ccc(Cl)c2cc3ccccc3nc12	94.5% (active)
CN(C)CCNC(=O)c1cccc(-c2cnc3c(NC=O)cc(-c4cccc(C(F)(F)F)c4)cn23)c1	67% (active)
COc1cccc(S(=O)(=O)N2C[C@@H]3N[C@H](C2)C3c2ccc(-c3cccc(C(=O)N(C)C)c3)cc2)c1 (stereo not given in full)	10.5% (inactive) and 16.9% (inactive)
C=CCNC(=O)[C@H]1[C@@H]2C(=O)O[C@@H](c3ccccc3)[C@@H](c3ccccc3)N2[C@@H](c2ccccc2OCCO)[C@]12C(=O)N(C(=O)OCCOC)c1ccc(C#Cc3ccc(OC)cc3)cc12	-0.136% (inactive)
Cc1nc2ccccc2c2oc(C(=O)NCCCN3CCC(C)CC3)cc12	24.5% (inactive)
Cc1noc(C)c1S(=O)(=O)Nc1ccc2c(c1)CC(=O)N([C@@H](C)CO)C[C@H](C)[C@H](CN(C)C(=O)Nc1ccccc1)O2	-0.934% (inactive)
COc1cccc(CNc2nc(NCc3ccccc3OC)nc3ccsc23)c1	-11.5% (inactive)
N#Cc1cccc(-c2ccc(C3[C@H]4CNC[C@@H]3N4S(=O)(=O)c3ccc(-c4ccccc4)cc3)cc2)c1 (stereo not given in full)	73.9% (active) and 22.4% (inactive)
COc1cccc(NC(=O)Nc2ccc3c(c2)C(=O)N(C)C[C@H](OC)[C@@H](C)CN[C@@H](C)CO3)c1	45.9% (inactive)
CN(C)CC(=O)Nc1ccc2c(c1)[C@H]1C[C@@H](CC(=O)NCc3ccc(-c4ccccc4)cc3)O[C@H](CO)[C@H]1O2	60.2% (active)
COc1ccc(NC(=O)C2C3CCC(O3)C2C(=O)O)cc1OC (stereo not given)	71.2% (active)
